Drawing on PubChem BioAssay (EPA / NIEHS), this text covers AC50 and outcome for 29 compounds.

Values joined by “and” are separate entries in the source; they are usually repeats but may differ in a detail not shown here. Equal values may be shown once. Where a structure was tested more than once in an assay, its records may differ in their call. Active and inactive are the calls of the source. Rule for the calls: active = hit-call score of the fitted dose curve at least 0.9, where 1 is the maximum; inactive = score below 0.9.

Broadly, the AC50 is the concentration at which the activity in the assay is half-maximal.

Read-out in one test: Human Leukocyte Antigen - DR isotype (HLADR), HLA-DRA (gene 3122)
Nature of the test: BSK_BE3C_HLADR: BioMAP Diversity Plus: BE3C Assay for Human Leukocyte Antigen - DR isotype (HLADR) Biomarker Activity (AID 2283032). Particulars: primary human bronchial epithelial cells; actives raise or lower the signal. An outline of the steps:
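Cell-surface HLA-DR ELISA readout at 24 h after dosing in the BE3C primary human lung bronchial epithelial system; gain or loss of signal against DMSO, with parallel sulforhodamine B staining of total protein for overt cytotoxicity.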
As for `Clc1nc(Cl)c(Cl)c(Cl)c1Cl`, the concentration at half-maximal activity (AC50) is 26.4 µM (active).

In the case of `CC[C@H]1OC(=O)[C@H](C)[C@@H](O[C@H]2C[C@@](C)(OC)[C@@H](O)[C@H](C)O2)[C@H](C)[C@@H](O[C@@H]2O[C@H](C)C[C@H](N(C)C)[C@H]2O)[C@](C)(O)C[C@@H](C)C(=O)[C@H](C)[C@@H](O)[C@]1(C)O`, the result was inactive.

Regarding `CCOc1cccc(-n2cc(C(=O)N3CCN(c4cc(C(=O)O)c5ccccc5c4)CC3)nc2-c2ccc(C)cc2)c1`, the AC50 is 24.5 µM (active).

For `CC(C)CCCCCCOC(=O)c1ccc(C(=O)OCCCCCCC(C)C)c(C(=O)OCCCCCCC(C)C)c1`, the outcome was inactive.

In the case of `Cc1[nH]cnc1C[C@H]1CCc2c(C)c3ccccc3n2C1=O`, the result was inactive.

For the compound `Oc1ccc2c(c1)-c1ccccc1C2`, the outcome was inactive.

For the compound `CCCN(C1CCN(C(=O)C2CCNCC2)CC1)[C@@H]1CCc2ccc(OC)cc2C1`, the outcome was inactive.

In the case of `COC(=O)c1ccccc1O`, the result was inactive.

Regarding `COCCOCCOCCOC`, the outcome was inactive.

As for `O=c1[nH]c2ccc(S(=O)CCN3CCC(Cc4ccc(F)cc4)CC3)cc2o1` (centres undefined), the outcome was inactive.

As to `O=C(O)CC(O)C(=O)O` (centres undefined), the outcome was inactive.

Regarding `CC(C)CC(C)(O)C#CC(C)(O)CC(C)C` (centres undefined), the outcome was inactive.

For `CC/C(=C\C(=N/O)C(N)=O)C(C)[N+](=O)[O-]` (centres undefined), the result was inactive.

With `COCCOc1cc2cc(C(=O)NC3CCN(C(C)C)CC3)n(CC(=O)Nc3ccc(Cl)cn3)c2cn1`, the result was inactive.

On to `COC(=O)CC(=O)OC`, for which the result was inactive.

On to `C1N2CN3CN1CN(C2)C3`, for which the result was inactive.

As to `CNCc1ccc(NC(=O)c2c[nH]c3c2C(=O)CCC3)cc1`, the outcome was inactive.

As to `CC(=O)OC[C@H]1O[C@@](COC(C)=O)(O[C@H]2O[C@H](COC(C)=O)[C@@H](OC(C)=O)[C@H](OC(C)=O)[C@H]2OC(C)=O)[C@@H](OC(C)=O)[C@@H]1OC(C)=O`, the result was inactive.

For `O=C(O)c1cc(N=Nc2ccc(S(=O)(=O)Nc3ccccn3)cc2)ccc1O`, the result was inactive.

`CCCCCCCCO`: the result was inactive.

Regarding `CN(C)c1ccc(Cc2ccc(N(C)C)cc2)cc1`, the AC50 was 36.3 µM (active).

With `C[C@](N)(Cc1ccc(O)c(O)c1)C(=O)O`, the result was inactive.

As to `CCOCCOCCOCCO`, the outcome was inactive.

Take `CC[C@H]1CC[C@H](NCc2cc3c(cc2OC)[C@H]2C[C@H]2C(=O)N3C)[C@H](c2ccccc2)N1`: the outcome was inactive.

For `Nc1ccc(Nc2ccccc2)cc1`, the outcome was inactive.

In the case of `On1ccccc1=S`, the half-maximal activity concentration (AC50) was 3.31 µM (active).

As for `CCOC(=O)CC(CC(=O)OCC)(OC(C)=O)C(=O)OCC`, the outcome was inactive.

`O=C(O)c1cccc(Oc2ccccc2)c1`: the result was inactive.

On to `Cn1cnc([N+](=O)[O-])c1Sc1ncnc2nc[nH]c12`, for which the outcome was inactive.

Read-out in the next test: Vascular cell adhesion molecule 1 (VCAM1), VCAM1 (gene 7412)
Nature of the test: BSK_4H_VCAM1: BioMAP Diversity Plus: 4H Assay for Vascular cell adhesion molecule 1 (VCAM1) Biomarker Activity (AID 2283033).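 For outcome: cell-surface VCAM-1 protein measured by ELISA.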 The following applies: primary human endothelial cells (HUVEC); actives raise or lower the signal. An outline of the steps: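 VCAM-1 ELISA read 24 h after chemical dosing of HUVEC in the BioMAP 4H system, with gain or loss of signal fitted relative to DMSO. Parallel SRB staining (560 nm) checked overt cytotoxicity.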
For `Clc1nc(Cl)c(Cl)c(Cl)c1Cl`, the AC50 is 20 µM (active).

As for `CC[C@H]1OC(=O)[C@H](C)[C@@H](O[C@H]2C[C@@](C)(OC)[C@@H](O)[C@H](C)O2)[C@H](C)[C@@H](O[C@@H]2O[C@H](C)C[C@H](N(C)C)[C@H]2O)[C@](C)(O)C[C@@H](C)C(=O)[C@H](C)[C@@H](O)[C@]1(C)O`, the result was inactive.

With `CCOc1cccc(-n2cc(C(=O)N3CCN(c4cc(C(=O)O)c5ccccc5c4)CC3)nc2-c2ccc(C)cc2)c1`, the AC50 was 29.9 µM (active).

For `CC(C)CCCCCCOC(=O)c1ccc(C(=O)OCCCCCCC(C)C)c(C(=O)OCCCCCCC(C)C)c1`, the outcome was inactive.

Regarding `Cc1[nH]cnc1C[C@H]1CCc2c(C)c3ccccc3n2C1=O`, the AC50 was 28.9 µM (active).

As to `Oc1ccc2c(c1)-c1ccccc1C2`, the outcome was inactive.

Regarding `CCCN(C1CCN(C(=O)C2CCNCC2)CC1)[C@@H]1CCc2ccc(OC)cc2C1`, the result was inactive.

Turning to `COC(=O)c1ccccc1O`, the result was inactive.

On to `COCCOCCOCCOC`, for which the result was inactive.

Consider `O=c1[nH]c2ccc(S(=O)CCN3CCC(Cc4ccc(F)cc4)CC3)cc2o1` (centres undefined), for which the AC50 was 15.3 µM (active).

In the case of `O=C(O)CC(O)C(=O)O` (centres undefined), the outcome was inactive.

On to `CC(C)CC(C)(O)C#CC(C)(O)CC(C)C` (centres undefined), for which the outcome was inactive.

On to `CC/C(=C\C(=N/O)C(N)=O)C(C)[N+](=O)[O-]` (centres undefined), for which the result was inactive.

In the case of `COCCOc1cc2cc(C(=O)NC3CCN(C(C)C)CC3)n(CC(=O)Nc3ccc(Cl)cn3)c2cn1`, the outcome was inactive.

With `COC(=O)CC(=O)OC`, the result was inactive.

On to `C1N2CN3CN1CN(C2)C3`, for which the result was inactive.

Regarding `CNCc1ccc(NC(=O)c2c[nH]c3c2C(=O)CCC3)cc1`, the outcome was inactive.

Regarding `CC(=O)OC[C@H]1O[C@@](COC(C)=O)(O[C@H]2O[C@H](COC(C)=O)[C@@H](OC(C)=O)[C@H](OC(C)=O)[C@H]2OC(C)=O)[C@@H](OC(C)=O)[C@@H]1OC(C)=O`, the result was inactive.

Take `O=C(O)c1cc(N=Nc2ccc(S(=O)(=O)Nc3ccccn3)cc2)ccc1O`: the result was inactive.

Consider `CCCCCCCCO`, for which the result was inactive.

Turning to `CN(C)c1ccc(Cc2ccc(N(C)C)cc2)cc1`, the result was inactive.

On to `C[C@](N)(Cc1ccc(O)c(O)c1)C(=O)O`, for which the result was inactive.

Take `CCOCCOCCOCCO`: the result was inactive.

For `CC[C@H]1CC[C@H](NCc2cc3c(cc2OC)[C@H]2C[C@H]2C(=O)N3C)[C@H](c2ccccc2)N1`, the outcome was inactive.

As for `Nc1ccc(Nc2ccccc2)cc1`, the AC50 was 3.97 µM (active).

In the case of `On1ccccc1=S`, the AC50 was 14.8 µM (active).

Take `CCOC(=O)CC(CC(=O)OCC)(OC(C)=O)C(=O)OCC`: the result was inactive.

For the compound `O=C(O)c1cccc(Oc2ccccc2)c1`, the outcome was inactive.

Consider `Cn1cnc([N+](=O)[O-])c1Sc1ncnc2nc[nH]c12`, for which the concentration at half-maximal activity (AC50) was 8.19 µM (active) and 9.52 µM (active); the outcome was inactive.
